The record followed here is ChEMBL document CHEMBL4513216, “Probing the Open Global Health Chemical Diversity Library for Multistage-Active Starting Points for Next-Generation Antimalarials” (ACS Infect Dis, 2020).

SMILES strings stand for the structures. Out of some 69,000 compounds screened, about 8,600 (12%) showed an effect of 50% or more. Many of the other results were omitted from the sample, so strong results are more common in it than they were.

The assay concerns Plasmodium berghei. In words: Screen against P. berghei liver stage (PbLuc), transformed with Luciferase, at 10uM. It is filed as functional, HepG2. The following applies: tested at 10 uM.
On to `CNS(=O)(=O)c1ccc(CNC(=O)N2CCOC(C)C2)cc1` (stereo not given), for which the INHIBITION is recorded as 50%.

Consider `O=c1c(S(=O)(=O)N2CCCC2)cccn1Cc1c(F)cccc1Cl`, for which the INHIBITION is 7.92%.

`CN(C)C(=O)N1C[C@H]2CN(Cc3cccc(F)c3)C(=O)[C@H]2C1`: the INHIBITION amounted to 33%.

`CCOC(=O)c1cnn(C2CCN(C(=O)CC(C)(C)C)CC2)c1N`: the INHIBITION is recorded as -17.4%.

For the compound `CC(C)c1ncncc1C(=O)N1CCN(Cc2cccnc2)CC1`, the INHIBITION is recorded as 31.9%.

For the compound `CN(C)C(=O)N1CCC2(CC1)CN(Cc1ccccn1)C(=O)CO2`, the INHIBITION is on record as 30.4%.

Regarding `CC(=O)N1CCC2(CC1)COCCN2Cc1ccc(F)cc1`, the INHIBITION came to 34.7%.

For the compound `FC(F)(F)Oc1cccc(CNCc2ccc(-n3cncn3)nc2)c1`, the INHIBITION amounted to 20.9%.

Regarding `COc1ccc(CN2CCn3cncc3C2)cc1Cn1cncn1`, the INHIBITION came to 16.1%.

For `COc1ccc(OCCN(C)CCCn2cnc3c(N)ncnc32)cc1`, the INHIBITION was 10.6%.

In the case of `Cn1ccnc1C(=O)NC[C@@H]1OC[C@H]2CN(S(C)(=O)=O)CC[C@H]21`, the INHIBITION was 64.7%.

For the compound `CSc1nc(C)cc(N2CCC(c3ncc[nH]3)CC2)n1`, the INHIBITION is 44.6%.

As for `COCCN1C(=O)C[C@H]2[C@H]1CCN2Cc1ccccc1`, the INHIBITION came to 54.4%.

On to `Cc1cnn(CC2CCCCN2Cc2cc(C)no2)c1` (stereo not given), for which the INHIBITION is 4.245%.

With `Oc1cc(CN2CCC(O)(Cn3ccnc3)CC2)nc2c(Cl)cccc12`, the INHIBITION is on record as 27.6%.

Turning to `CCOCC1CN(Cc2cnn(C)c2)Cc2ncn(C)c21` (stereo not given), the INHIBITION turned out to be 36.9%.

Turning to `COc1cc(CNCC2CN(C3CC3)CCO2)cc(OC)c1` (stereo not given), the INHIBITION came to -18.3%.

As to `O=C(CSc1ccccc1F)NS(=O)(=O)c1ccc2c(c1)OCCO2`, the INHIBITION was 40.9%.

`Cc1ccccc1-c1cncc(C2CCN(CC(=O)N(C)C)CC2)n1`: the INHIBITION amounted to -0.371%.

As for `CS(=O)(=O)NC[C@]12COC[C@H]1CN(C(=O)C1CC=CC1)C2`, the INHIBITION is given as 23.1%.

`CCCOc1ccc(Cl)cc1CNc1ncnc2oc(C)nc12`: the INHIBITION was 45.4%.

`CCc1noc(CCC(=O)N2CCC(c3ccn[nH]3)C2)n1` (stereo not given): the INHIBITION stood at 10.97%.

For `CCN1CC2(CC1=O)CN(C(=O)COC)CCN(S(C)(=O)=O)C2` (stereo not given), the INHIBITION amounted to 63%.

In the case of `Cc1cccc(CN2CCN(C(=O)c3cc(C4CC4)[nH]n3)CC2)c1`, the INHIBITION turned out to be -24.2%.

As for `CC(C)CCN1CC2(CCCN(C(=O)CNC(=O)N(C)C)C2)CCC1=O` (stereo not given), the INHIBITION is recorded as 19.4%.

Regarding `O=C(O)[C@@H]1CN(Cc2cnc(C3CCCCC3)nc2)C[C@H]1C1CC1`, the INHIBITION is 29.6%.

Consider `COC(=O)CC(NC(=O)c1cccc(CS(C)(=O)=O)c1)c1cccs1` (stereo not given), for which the INHIBITION was found to be 71.2%.

With `CCCN1CCN(C(=O)c2cnccc2C)[C@H]2CS(=O)(=O)C[C@H]21`, the INHIBITION is on record as 19.4%.

For `Cc1cccc(NC2CCN(C(=O)Nc3cc(F)cc(F)c3)CC2)n1`, the INHIBITION stood at 90%.

With `CC(C)n1cnnc1CN(C)C(=O)CCn1cnc2ccccc2c1=O`, the INHIBITION is recorded as -17.6%.

`NC(=O)C1CCN(Cc2cc3c(cc2Br)OCCO3)C1` (stereo not given): the INHIBITION was 71.3%.

For `CC(C)c1ncc2c(n1)CN(Cc1nc(-c3ccccn3)no1)CC2`, the INHIBITION is listed as 28.8%.

Consider `Cc1ccccc1C(=O)N1CCC(n2nnc3cc(F)ccc32)CC1`, for which the INHIBITION is given as -30.1%.

For the compound `CN(C)CC(=O)N1CCc2cccc(S(=O)(=O)N3CCOCC3)c2C1`, the INHIBITION is 21.2%.

For the compound `CC1CN(c2ncccc2C(=O)Nc2cccc3c2CCCC3)CCN1` (stereo not given), the INHIBITION turned out to be -63.6%.

As to `CCc1[nH]c2c(CNc3nccc(N)n3)cc(C)cc2c1C`, the INHIBITION amounted to 37.4%.

As for `C[C@@H]1CN(C(=O)CCCN2CCOCC2)CC[C@@]1(O)C1CCC1`, the INHIBITION stood at 64.9%.

As to `O=C(CN1C(=O)CCNC1=O)N1CCOC(c2ccc(Cl)c(Cl)c2)C1` (stereo not given), the INHIBITION is -52.2%.

Take `O=C(c1cnc(Nc2ccccc2)nc1)N1CCCC2(CCNC2)C1` (stereo not given): the INHIBITION is given as 58.1%.

Take `Cc1nc(CN2CCCC(CCNS(C)(=O)=O)C2)c[nH]1` (stereo not given): the INHIBITION is reported as -1.53%.

On to `CC(=O)NCCc1cc(N2CCN(C(C)=O)CC2)nc(C2CC2)n1`, for which the INHIBITION is given as 43.8%.

For the compound `O=C(NCc1nn(-c2ccccc2)c2c1CCC2)N1CCCC(O)C1` (stereo not given), the INHIBITION is -49.4%.

On to `COc1ccc(OC)c(CNC2CCCc3nc(N(C)C)ncc32)c1` (stereo not given), for which the INHIBITION is on record as 37.6%.

For `CC(C)c1noc(CCCC(=O)NC(C)c2ccccn2)n1` (stereo not given), the INHIBITION amounted to -30.6%.

In the case of `CCOCc1ccc(NC(=O)N2CCOC3(CCC3)C2)cc1`, the INHIBITION came out at -1.32%.

With `Cc1nc(CN2CCN(C(=O)CCc3cccc(Cl)c3)CC2)no1`, the INHIBITION is listed as 75.2%.

As to `O=C(O)Cn1ccc(=O)c2cc(F)ccc21`, the INHIBITION is reported as 25.3%.

`Cc1cc(=O)[nH]cc1C(=O)N1CCN(C)c2ccccc2C1`: the INHIBITION is recorded as 42.8%.

Take `CN(C)C(=O)COC1COC2(CCN(S(C)(=O)=O)CC2)C1` (stereo not given): the INHIBITION is reported as 37%.

As to `NC(=O)N1CC[C@H](O)[C@@H]1Cc1cccnc1`, the INHIBITION is listed as 38.1%.

Take `CC(CCN1CCCC1=O)NCc1cnc(C2CCC2)s1` (stereo not given): the INHIBITION stood at 54.4%.

`CC(C)c1nc(C2CCCN(c3nccc(N4CCCC4)n3)C2)no1` (stereo not given): the INHIBITION came out at 23.1%.

Take `CN1CCN(C[C@@H]2CN(C(=O)CC3CCCCC3)C[C@@H]2CO)CC1`: the INHIBITION is given as 6.65%.

For the compound `NCC1Cn2nnc(-c3cccc(F)c3)c2CO1` (stereo not given), the INHIBITION is 6.8%.

Take `CC(C)CNC(=O)[C@H]1CCS(=O)(=O)[C@@H]2CN(Cc3ccc(F)cc3)C[C@H]12`: the INHIBITION amounted to -0.371%.
